Source: PubChem BioAssay AID624260 (Broad Institute, 2012)
Among all 44,000 compounds or so, about 30 (0.07%) were called active. About 1% were inconclusive and are not listed. Cut-off read from the data, not from the text of the source: active = inhibition above about 54% (passing the limit was not always enough); inconclusive = no clear call, values can overlap the other calls. The entries come from a sample that favours actives as a whole.

What follows are molecules tested against Histone-lysine N-methyltransferase NSD2 (Homo sapiens) (UniProt O96028) (assay: NSD2 histone methyltransferase activity blockers – biochemical, plate reader, single point, primary screen (AID 624260;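 note: inhibitors reduce the monomethyl H3K36 fluorescence signal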)). Conditions: NSD2-SET H3K36me1 DELFIA fluorescence, at 12.5 µM, hits give high values.
Sequence of Histone-lysine N-methyltransferase NSD2 (Homo sapiens) (O96028 whole entry, looked up): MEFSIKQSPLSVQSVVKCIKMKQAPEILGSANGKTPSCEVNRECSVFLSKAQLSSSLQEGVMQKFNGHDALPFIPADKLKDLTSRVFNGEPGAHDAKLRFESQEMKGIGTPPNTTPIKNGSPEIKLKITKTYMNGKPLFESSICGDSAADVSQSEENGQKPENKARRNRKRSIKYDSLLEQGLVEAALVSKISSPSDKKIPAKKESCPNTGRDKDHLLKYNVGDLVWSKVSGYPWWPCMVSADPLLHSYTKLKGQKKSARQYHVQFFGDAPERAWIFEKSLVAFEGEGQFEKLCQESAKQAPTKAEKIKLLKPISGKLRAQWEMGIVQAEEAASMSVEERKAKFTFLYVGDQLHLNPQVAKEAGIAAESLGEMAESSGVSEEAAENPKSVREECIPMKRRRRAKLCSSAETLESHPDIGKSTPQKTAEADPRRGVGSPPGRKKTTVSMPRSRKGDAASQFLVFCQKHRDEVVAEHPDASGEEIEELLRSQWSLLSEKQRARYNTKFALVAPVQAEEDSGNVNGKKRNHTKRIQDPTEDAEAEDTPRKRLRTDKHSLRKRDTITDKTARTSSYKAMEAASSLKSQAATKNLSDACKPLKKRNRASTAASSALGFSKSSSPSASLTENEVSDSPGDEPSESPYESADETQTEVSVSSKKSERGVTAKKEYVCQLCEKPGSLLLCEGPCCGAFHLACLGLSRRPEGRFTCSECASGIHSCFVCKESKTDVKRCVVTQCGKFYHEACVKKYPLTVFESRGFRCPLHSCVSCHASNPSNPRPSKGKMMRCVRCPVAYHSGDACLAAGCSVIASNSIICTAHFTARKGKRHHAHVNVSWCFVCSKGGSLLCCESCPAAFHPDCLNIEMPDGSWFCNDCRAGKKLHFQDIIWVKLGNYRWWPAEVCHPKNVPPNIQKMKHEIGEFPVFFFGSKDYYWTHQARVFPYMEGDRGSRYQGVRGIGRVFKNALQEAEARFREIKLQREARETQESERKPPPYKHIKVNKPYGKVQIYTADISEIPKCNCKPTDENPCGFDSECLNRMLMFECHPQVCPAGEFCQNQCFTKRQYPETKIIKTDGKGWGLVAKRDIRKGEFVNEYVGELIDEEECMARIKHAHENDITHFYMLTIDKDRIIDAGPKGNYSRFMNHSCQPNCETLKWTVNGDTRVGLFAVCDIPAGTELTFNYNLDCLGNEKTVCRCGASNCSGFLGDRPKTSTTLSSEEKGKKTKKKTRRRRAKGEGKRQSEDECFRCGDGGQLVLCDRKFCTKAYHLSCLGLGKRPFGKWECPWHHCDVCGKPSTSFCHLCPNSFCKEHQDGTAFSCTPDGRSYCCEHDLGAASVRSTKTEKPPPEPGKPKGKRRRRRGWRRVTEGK

inhibition, inactive:
CNC[C@H]1Oc2cc(C#CCOC)ccc2S(=O)(=O)N([C@@H](C)CO)C[C@H]1C -0.881%, CN(C)C(=O)C[C@@H]1C[C@@H]2c3cc(NC(=O)C4CCOCC4)ccc3O[C@@H]2[C@@H](CO)O1 -0.279%, C[C@@H]1CN([C@@H](C)CO)C(=O)Cc2cc(NC(=O)Nc3ccc(C(F)(F)F)cc3)ccc2O[C@H]1CN(C)C(=O)Nc1ccc(F)cc1 -13.8%, C[C@H](CO)N1C[C@H](C)[C@@H](CN(C)S(=O)(=O)c2cccc(F)c2)Oc2cc(C#CCN(C)C)ccc2S1(=O)=O 0.824%, CCCN(C)C[C@H]1Oc2cc(C#CCC(C)C)ccc2S(=O)(=O)N([C@H](C)CO)C[C@H]1C 0.338%, COCC(=O)Nc1ccc2c(c1)[C@H]1C[C@H](CC(=O)NCc3ccccn3)O[C@H](CO)[C@H]1O2 2.78%, C[C@@H]1CN([C@H](C)CO)C(=O)c2cc(C#Cc3ccncc3)cnc2O[C@H]1CN(C)Cc1ccncc1 6.93%, C[C@H](O)C#Cc1ccc2c(c1)O[C@@H](CN(C)C(=O)C1CC1)[C@H](C)CN([C@H](C)CO)S2(=O)=O 3.98%, CCCC#Cc1cnc2c(c1)C(=O)N([C@H](C)CO)C[C@H](C)[C@@H](CN(C)S(=O)(=O)c1ccccc1)O2 8.48%, COc1ccc(S(=O)(=O)Nc2ccc3c(c2)C(=O)N([C@@H](C)CO)C[C@H](C)[C@H](CN(C)Cc2ccc4c(c2)OCO4)OCCCC[C@H](C)O3)cc1 2.05%, C[C@H](CO)N1C[C@H](C)[C@@H](CN(C)Cc2ccccn2)Oc2ncc(-c3cccc(F)c3)cc2C1=O 2.22%, O=C(C[C@H]1CC[C@@H](NC(=O)Nc2ccc(F)cc2)[C@H](CO)O1)NCc1cccc(F)c1 9.13%, CN1CCN(C(=O)C[C@H]2C[C@H]3c4cc(NC(=O)C5CCC5)ccc4O[C@H]3[C@H](CO)O2)CC1 5.87%, C[C@@H]1CN([C@@H](C)CO)C(=O)Cc2cc(NC(=O)Nc3ccc4c(c3)OCO4)ccc2O[C@H]1CN(C)S(=O)(=O)c1ccc(F)cc1 5.36%, C/C=C/c1cnc2c(c1)C(=O)N([C@@H](C)CO)C[C@@H](C)[C@H](CN(C)Cc1cncnc1)O2 2.06%, COc1ccccc1S(=O)(=O)N(C)C[C@H]1Oc2cc(C#CCC3CCCC3)ccc2S(=O)(=O)N([C@@H](C)CO)C[C@H]1C -4.13%, COc1ccc(NC(=O)N(C)C[C@@H]2OCc3ccccc3-c3c(n(C)c4ccccc34)C(=O)N([C@H](C)CO)C[C@H]2C)cc1 -10.2%, C[C@@H]1CN([C@H](C)CO)C(=O)c2cc(NS(=O)(=O)c3ccccc3)ccc2O[C@@H](C)CCCCO[C@H]1CN(C)S(=O)(=O)c1ccc(Cl)cc1 -1.56%, C[C@@H]1CN([C@@H](C)CO)C(=O)Cc2cc(NS(C)(=O)=O)ccc2O[C@H]1CN(C)S(=O)(=O)c1ccc(F)cc1 5.39%, CCCC#Cc1cnc2c(c1)C(=O)N([C@@H](C)CO)C[C@@H](C)[C@@H](CN(C)Cc1ccccc1F)O2 4.92%, C[C@@H]1CN([C@H](C)CO)C(=O)c2cc(C#CCN(C)C)cnc2O[C@@H]1CN(C)C(=O)Cc1cccnc1 -1.47%, C[C@@H]1CN([C@H](C)CO)S(=O)(=O)c2ccc(C#C[C@@H](C)O)cc2O[C@H]1CN(C)C(=O)C1CCCCC1 -2.77%, O=C(C[C@H]1C=C[C@H](NC(=O)CN2CCOCC2)[C@@H](CO)O1)NCc1cccc(F)c1 -94.1%, CC(C)NC(=O)N(C)C[C@H]1Oc2ncc(-c3ccc(C(=O)N(C)C)cc3)cc2C(=O)N([C@H](C)CO)C[C@H]1C 1.31%, C/C=C/c1cnc2c(c1)C(=O)N([C@@H](C)CO)C[C@@H](C)[C@H](CN(C)Cc1ccccc1)O2 1.34%, COc1cccc(S(=O)(=O)N(C)C[C@H]2Oc3cc(C#CCN(C)C)ccc3S(=O)(=O)N([C@H](C)CO)C[C@H]2C)c1 1.49%, COc1ccc(CN(C)C[C@@H]2OCCCC[C@@H](C)Oc3ccc(NS(=O)(=O)c4ccc(F)cc4)cc3C(=O)N([C@@H](C)CO)C[C@H]2C)cc1 -2.7%, CC(C)CC#Cc1ccc2c(c1)O[C@H](CN(C)C(=O)c1cccnc1)[C@@H](C)CN([C@H](C)CO)S2(=O)=O 0.112%, CCC(=O)N(C)C[C@@H]1Oc2cc(C#CCOC)ccc2S(=O)(=O)N([C@H](C)CO)C[C@H]1C -17.7%, C[C@H](CO)N1C[C@H](C)[C@H](CN(C)C(=O)Cc2ccccn2)Oc2ncc(-c3cncnc3)cc2C1=O -7.65%, CC(C)NC(=O)N(C)C[C@H]1Oc2cc(C#Cc3ccccn3)ccc2S(=O)(=O)N([C@H](C)CO)C[C@@H]1C 4.46%, C[C@@H]1CN([C@@H](C)CO)C(=O)Cc2cc(NC(=O)CCCCCC(=O)Nc3ccccc3N)ccc2O[C@H]1CN(C)Cc1ccc(Cl)c(Cl)c1 -4.04%, C[C@@H]1CN([C@H](C)CO)C(=O)c2cc(NS(=O)(=O)c3cn(C)cn3)ccc2O[C@@H](C)CCCCO[C@@H]1CN(C)C(=O)CCC(F)(F)F -0.203%, C[C@H](CO)N1C[C@H](C)[C@@H](CN(C)S(=O)(=O)c2cccs2)Oc2ccc(NC(=O)Nc3ccc(C(F)(F)F)cc3)cc2CC1=O -1.82%, C[C@@H]1CN([C@@H](C)CO)C(=O)c2c(c3ccccc3n2C)-c2ccccc2CO[C@@H]1CN(C)S(=O)(=O)c1ccc(F)cc1 -1.17%, C[C@@H]1CN([C@@H](C)CO)C(=O)c2cc(C#CC3CCCCC3)cnc2O[C@H]1CN(C)C(=O)Cc1ccccn1 -1.35%, C[C@@H]1CN([C@@H](C)CO)C(=O)Cc2cc(NC(=O)C3CC3)ccc2O[C@H]1CN(C)C(=O)NC1CCCCC1 4.29%, COc1ccc(S(=O)(=O)N(C)C[C@H]2OCCCC[C@H](C)Oc3ccc(NC(=O)Nc4ccc(F)cc4)cc3C(=O)N([C@@H](C)CO)C[C@H]2C)cc1 -1.05%, C[C@H]1CN([C@@H](C)CO)C(=O)c2cc(-c3cccc(F)c3)cnc2O[C@@H]1CN(C)C(=O)c1ccccn1 3.24%, C[C@@H]1CN([C@@H](C)CO)S(=O)(=O)c2ccc(Br)cc2O[C@@H]1CN(C)C(=O)C1CCCCC1 -6.34%, C[C@@H]1CN([C@@H](C)CO)S(=O)(=O)c2ccc(Br)cc2O[C@@H]1CN(C)C(=O)CN(C)C 16.9%, C[C@@H]1CN([C@@H](C)CO)S(=O)(=O)c2ccc(C#CCN(C)C)cc2O[C@@H]1CN(C)S(=O)(=O)c1cccc(F)c1 -0.392%, COCC#Cc1ccc2c(c1)O[C@@H](CN(C)Cc1cccnc1)[C@@H](C)CN([C@H](C)CO)S2(=O)=O 5.56%, C[C@@H]1CN([C@@H](C)CO)C(=O)Cc2cc(NS(=O)(=O)c3ccc(Cl)cc3)ccc2O[C@H]1CN(C)Cc1ccc(C(F)(F)F)cc1 -12.4%, C[C@@H]1CCCCO[C@H](CN(C)C(=O)CCC(F)(F)F)[C@H](C)CN([C@H](C)CO)C(=O)c2cc(NC(=O)NC3CCCCC3)ccc2O1 -3.86%, C[C@H]1CN([C@@H](C)CO)C(=O)c2cc(-c3ccncc3)cnc2O[C@H]1CN(C)C(=O)c1cccc(F)c1 -1.28%, COc1ccccc1S(=O)(=O)N(C)C[C@@H]1Oc2cc(C#CCC3CCCC3)ccc2S(=O)(=O)N([C@H](C)CO)C[C@H]1C -16.6%, Cc1noc(C)c1NC(=O)N(C)C[C@@H]1OCCCC[C@H](C)Oc2ccc(NC(=O)C3CCCCC3)cc2C(=O)N([C@H](C)CO)C[C@@H]1C 3.93%, C[C@@H]1CCCCO[C@H](CN(C)C(=O)Cc2ccccc2)[C@H](C)CN([C@@H](C)CO)C(=O)c2cc(NS(=O)(=O)c3ccc(F)cc3)ccc2O1 6.79%, COc1ccc(NC(=O)N(C)C[C@H]2Oc3ncc(C#C[C@@H](C)O)cc3C(=O)N([C@H](C)CO)C[C@H]2C)cc1 -13%, C[C@H]1CN([C@@H](C)CO)S(=O)(=O)c2ccc(Br)cc2O[C@H]1CN(C)C(=O)c1cnccn1 -5.84%, CCC(=O)N(C)C[C@@H]1Oc2ncc(C3=CCCC3)cc2C(=O)N([C@H](C)CO)C[C@@H]1C -1.76%, C[C@@H]1CN([C@@H](C)CO)C(=O)c2cccc(N(C)C)c2O[C@@H]1CN(C)S(=O)(=O)c1ccccc1 2.66%, COCC#Cc1ccc2c(c1)O[C@@H](CN(C)S(C)(=O)=O)[C@H](C)CN([C@H](C)CO)S2(=O)=O -5.23%, CCCNC(=O)N(C)C[C@H]1Oc2ncc(C#Cc3ccncc3)cc2C(=O)N([C@@H](C)CO)C[C@@H]1C 4.58%, O=C(Nc1ccc2c(c1)[C@H]1C[C@@H](CC(=O)N3CCc4ccccc4C3)O[C@H](CO)[C@H]1O2)Nc1ccccc1F 2.01%, C[C@H](CO)N1C[C@H](C)[C@@H](CN(C)S(=O)(=O)c2ccccc2)Oc2ncc(-c3ccncc3)cc2C1=O 4.23%, C[C@H](O)C#Cc1ccc2c(c1)O[C@H](CN(C)Cc1cccnc1)[C@H](C)CN([C@H](C)CO)S2(=O)=O 2.25%, C[C@H]1CN([C@@H](C)CO)S(=O)(=O)c2ccc(-c3ccncc3)cc2O[C@@H]1CN(C)C(=O)CC1CC1 -0.24%
